Experimental findings from ChEMBL document CHEMBL3433997, “St. Jude Leishmania screening dataset” (2016) are described below.

What all share (format): functional
Test [1] deals with Solute carrier family 2, facilitated glucose transporter member 1 (Homo sapiens) (UniProt P11166). As to the kind of experiment: ST_JUDE_LEISH: Cytotoxicity at 2uM final concentration against transgenic Leishmania Mexicana promastigotes LmGLUT1 that are glucose transport deficient and complemented with the human glucose transporter GLUT1. Activity is measured by DNA content using SYBR green in vitro.
Solute carrier family 2, facilitated glucose transporter member 1 (Homo sapiens), sequence (P11166 whole entry): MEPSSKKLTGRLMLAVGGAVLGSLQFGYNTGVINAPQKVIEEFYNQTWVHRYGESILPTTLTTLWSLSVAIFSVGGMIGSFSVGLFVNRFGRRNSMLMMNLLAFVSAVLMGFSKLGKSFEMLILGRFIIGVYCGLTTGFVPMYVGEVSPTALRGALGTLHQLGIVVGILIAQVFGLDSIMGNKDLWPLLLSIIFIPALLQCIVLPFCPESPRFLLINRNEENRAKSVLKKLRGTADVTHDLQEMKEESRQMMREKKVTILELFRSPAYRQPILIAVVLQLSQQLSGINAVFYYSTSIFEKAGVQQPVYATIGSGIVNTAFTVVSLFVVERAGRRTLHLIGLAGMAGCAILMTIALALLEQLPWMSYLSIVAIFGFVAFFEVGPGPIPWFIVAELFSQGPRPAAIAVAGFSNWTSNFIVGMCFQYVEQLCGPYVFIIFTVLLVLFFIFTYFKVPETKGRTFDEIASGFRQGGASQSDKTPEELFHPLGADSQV

Test [2] has as its target Hexose transporter 1 (Plasmodium falciparum) (UniProt O97467). As to the kind of experiment: ST_JUDE_LEISH: Cytotoxicity at 2uM final concentration against transgenic Leishmania Mexicana promastigotes LmPfHT that are glucose transport deficient and complemented with the Plasmodium falciparum hexose transporter. Activity is measured by DNA content using SYBR green in vitro.

In test [3] the target is Glucose transporter (Leishmania mexicana) (UniProt O61059). As to the kind of experiment: ST_JUDE_LEISH: Cytotoxicity at 2uM final concentration against transgenic Leishmania Mexicana promastigotes LmGT2 that are glucose transport deficient and complemented with the L. Mexicana glucose transporter 2. Activity is measured by DNA content using SYBR green in vitro.

Structures are written as SMILES.

For orientation: inhibition means the relative decrease from the control value, in per cent. Consider `Cc1ccc(Cn2cnc(N3CC(C)NC(C)C3)cc2=O)cc1NC(=O)Nc1ccc(-c2ccccc2)cc1` (stereo unspecified), for which the inhibition in test [1] is -0.2%; in test [2] it was -0.46%; in test [3], -0.19%.
The like results for `Cc1c(S(=O)(=O)Nc2cccc(CCN3CCCCC3CCN3CCCC3)c2)sc2ccc(Cl)cc12` (stereo unspecified) were, in that order, -1.39%, 2.14% and -0.62%.
As to `CC(C)N1CCCN(C(=O)C2CCN(c3ccc(C(=O)N4CCCC4)cn3)CC2)CC1`, the inhibition in test [1] came out at 5.32%; in test [2], 4.11%; in test [3], 4.51%.
With `C=CCOC(=O)N1CCC(CNCc2cccc(-c3ccc(-c4nc5cc(C(F)(F)F)ccc5[nH]4)cc3)c2)C1` (stereo unspecified), the values for the inhibition in test [1], in test [2] and in test [3] were 2.19%, 2.5% and 1.63%, respectively.
For `COc1ccc(Cn2c(Nc3cccc(C(F)(F)F)c3)nc3cc(C(=O)NCCN4CCCC4)cnc32)cc1Cl`, in that order: 13.2%, 12.9% and 15.6%.
For `N#Cc1cccc(CN2CCCN(Cc3ccc(C(=O)Nc4ccc(Cl)cc4)cc3)CC2)c1`, in that order: 4.41%, 5.4% and -0.06%.
Consider `CC(C)CNCc1ccc(-c2ccc(CNC3CCN(Cc4ccccc4)CC3)cc2)cc1`, for which the figures for the inhibition in test [1], in test [2] and in test [3] were 0.98%, 4.82% and 5.31%, respectively.
For `O=C(NCCCCN1CCN(c2cccc3c2CCCC3)CC1)c1ccc(NC(=O)c2ccc(Cl)cc2)cc1`, in that order: 3.35%, 1.45% and 1.92%.
In the case of `N#Cc1ccc2c(c1)CCN(CCC1CCC(Nc3ncnc4ccccc34)CC1)C2` (stereo unspecified), the values for the inhibition in test [1], in test [2] and in test [3] were 10.7%, 3.96% and 4.21%, respectively.
The like results for `CC(=O)c1ccc2cc(C(=O)NC3CCC(CCN4CCc5ccc(-c6noc(C)n6)cc5CC4)CC3)[nH]c2c1` (stereo unspecified) were, in that order, -0.19%, -0.01% and -2.09%.
In the case of `COc1ccc(-n2ccnc2)cc1CNC1CCN(CC2Cn3c(=O)ccc4ccc(F)c2c43)CC1` (stereo unspecified), the inhibition in test [1] stood at 4.7%; in test [2], 4.54%; in test [3] it was 5.24%.
As for `CCOC(=O)c1ccc(NCc2ccccn2)cc1`, the inhibition in test [1] was 3.11%; in test [2] it was 3.01%; in test [3] it was 2.96%.
For `CC(=O)Nc1ccc(CNC2Cc3ccc(-c4ccc(Cl)c(Cl)c4)cc3C2)cc1` (stereo unspecified), in that order: -0.97%, -1.57% and -0.25%.
The like results for `COc1ccccc1C(C)NCC(=O)Nc1ccccc1Sc1ccccc1` (stereo unspecified) were, in that order, 0.18%, 0.01% and 1.44%.
For `CCCc1cc(OC)c(CC2c3cc(O)c(C)cc3CCN2C)cc1OC` (stereo unspecified), in that order: -2.27%, -4.03% and 3.59%.
As for `CC(C)c1ccc(NC(=O)NCCCC2CCCN(CCCCCNC(=O)/C=C/c3ccc(Cl)c(Cl)c3)C2)cc1` (stereo unspecified), the inhibition in test [1] is 1.47%; in test [2], 2.49%; in test [3], 5.08%.
In the case of `CN(C)c1ccc(OCCCCCCOc2ccccc2)cc1`, the inhibition in test [1] turned out to be 1.32%; in test [2] it was 1.77%; in test [3] it was 1.98%.
For `CC(=O)Nc1ccc(Nc2ncc([N+](=O)[O-])c(Nc3ccccc3C(N)=O)n2)cc1`, in that order: 3.27%, 1.61% and 1.93%.
Take `CC(C)(C)c1ccc(CN2CCC(CNC(=O)c3cc(-c4ccccc4Cl)cs3)C2)cc1` (stereo unspecified): the inhibition was 0.49% in test [1], 0.05% in test [2] and 1.29% in test [3].
Take `O=C(/C=C/c1ccc(Cl)c(Cl)c1)NCCCCCN1CCCC(C(=O)Nc2cccc(Cl)c2)C1` (stereo unspecified): the inhibition in test [1] amounted to 3.89%; in test [2] it was 2.5%; in test [3], 1.07%.
The like results for `C=C[C@H]1CN(CCCCCCC)CC[C@H]1C[C@@H](Cc1ccnc2ccc(OC)cc12)OC(=O)[C@](OC)(c1ccccc1)C(F)(F)F` were, in that order, 0.1%, -0.32% and -3.72%.
Regarding `COc1cccc(CC(=O)NC2CCN(c3ccnc4cc(Cl)ccc34)C2)c1` (stereo unspecified), the results for the inhibition in test [1], in test [2] and in test [3] were 0.02%, -0.46% and 1.48%, respectively.
The like results for `Cc1ccc(O)cc1Nc1ccnc2cc(-c3ccccn3)ccc12` were, in that order, 5.99%, 4.26% and 3.28%.
For `CNc1ccc(CNCc2ccc(-c3ccc(-c4nc5cc(C(F)(F)F)ccc5[nH]4)s3)cc2)cc1`, in that order: 2.19%, 0.49% and -0.01%.
For `COc1cc(Cc2cnc(N)nc2N)cc(OCCCCC2SC(=O)NC2=O)c1OC` (stereo unspecified), the inhibition was determined as 2.3% in test [1], 0.84% in test [2] and 1.34% in test [3].
With `COc1ccc(-c2cc(C(=O)N[C@@H](CC3CCCCC3)C(=O)NCCN3CCCC3)ccc2O)cc1`, the figures for the inhibition in test [1], in test [2] and in test [3] were 0.33%, 1.9% and 1.32%, respectively.
For `O=C(CCc1cccnc1)Nc1cccc(-c2ccc(-c3nc4cc(C(F)(F)F)ccc4[nH]3)cc2)c1`, in that order: 9.2%, 7.53% and 6.85%.
Consider `O=C(NCCc1cccc(F)c1)c1ccc(N2CCN(c3ccncc3)CC2)cn1`, for which the inhibition in test [1] was found to be 8.21%; in test [2], 4.37%; in test [3], 6.9%.
Take `O=C(Nc1cccc(-c2ccc(CN3CCCC3)cc2)c1)c1ccc(Cl)cc1`: the inhibition in test [1] stood at 3.03%; in test [2], 1.53%; in test [3] it was 1.42%.
The like results for `Cc1cccc(CN2CCC(Oc3ccc(NC(=O)c4cccs4)cc3Cl)CC2)n1` were, in that order, 5.76%, 3.92% and 2.69%.
`CNC(=O)c1cnc(Nc2ccc(OCC(O)CN(C)C)cc2)nc1Nc1cccc(OC)c1` (stereo unspecified): the figures for the inhibition in test [1], in test [2] and in test [3] were 3.9%, -2.08% and 4.47%, respectively.
For `CCN(c1ccccc1)S(=O)(=O)c1ccc(OC)c(NC(=O)c2cccc(C(F)(F)F)c2)c1`, in that order: 10.4%, 7.45% and 7.82%.
